From PubChem BioAssay come the findings set out here.

E3 ubiquitin-protein ligase XIAP (Homo sapiens), sequence (P98170 whole entry, looked up): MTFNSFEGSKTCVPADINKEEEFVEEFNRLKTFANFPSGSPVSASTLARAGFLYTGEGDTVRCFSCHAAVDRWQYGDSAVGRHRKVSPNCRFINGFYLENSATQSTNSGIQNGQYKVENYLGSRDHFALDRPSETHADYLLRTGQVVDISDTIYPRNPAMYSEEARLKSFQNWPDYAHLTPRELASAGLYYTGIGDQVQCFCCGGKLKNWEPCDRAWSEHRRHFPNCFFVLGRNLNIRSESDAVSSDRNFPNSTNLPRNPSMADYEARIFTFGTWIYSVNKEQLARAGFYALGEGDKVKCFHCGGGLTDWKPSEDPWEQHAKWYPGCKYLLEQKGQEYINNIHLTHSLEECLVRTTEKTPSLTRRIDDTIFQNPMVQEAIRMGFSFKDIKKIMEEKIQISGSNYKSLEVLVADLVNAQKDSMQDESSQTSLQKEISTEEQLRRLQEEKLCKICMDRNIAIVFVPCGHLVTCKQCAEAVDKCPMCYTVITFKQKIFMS

This assay addresses E3 ubiquitin-protein ligase XIAP (Homo sapiens) (UniProt P98170). The experiment in a line: XIAP binders, primary screen, biophysical, small-molecule microarray, fluorescence 635 nm (AID 1181).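 Also: score merges 667 nm emission and signal to noise over triplicate slides.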 The following applies: small-molecule microarray binding, higher = more signal.
In turn, `O=C(O)[C@@H]1[C@@H]2C(=O)N(c3ccccc3)C(=O)[C@@H]2C[C@@H]1Sc1ccccc1` yielded a composite z-score of -0.0907.

In turn, `CCOC(=O)C1=CC[C@@H](c2ccccc2F)N(S(=O)(=O)c2ccc(C)cc2)[C@H]1c1ccccc1` came in with a composite z-score of -0.195.

`C=CCN1Cc2ccccc2[C@@H]2OC(c3ccc(OCCCO)cc3)=N[C@]2(CC=C)C1=O` showed a composite z-score of 0.247.

`O=C(NCCN1CCOCC1)[C@@H]1c2ccccc2C(=O)N(C2Cc3ccccc3C2)[C@H]1c1ccc(CO)cc1` displayed a composite z-score of 0.164.

On to `C=CCC(OC(C)=O)[C@@H]1[C@@H](N(Cc2cccc3ccccc23)C(=O)Cc2ccc(OC)cc2)c2cc(OCCCO)ccc2N1C(=O)c1ccc(-c2ccccc2)cc1` (stereo partly specified), for which the composite z-score is -0.224.

`CC(C)[Si](C#CCCCC#N)(O[C@H](c1ccccc1)c1cn(Cc2ccccc2)nn1)C(C)C`: the composite z-score is -0.0025.

Molecule `NCCCCCCNC(=O)[C@@H]1C[C@@H]2C(=O)N[C@@H](CCCCN)C(=O)N2[C@@H]1c1ccc(O)cc1` showed a composite z-score of -0.28.

The molecule `CCN(CC)c1ccc(N2CC=CC34O[C@@H]5/C=C\CCCOC(=O)C5[C@H]3C(=O)N(C(C)CO)[C@@H]4C2=O)cc1` (stereo partly specified) came in with a composite z-score of 0.115.

Molecule `CC(C)N1C(=O)C[C@@](C(=O)O)(c2ccc([N+](=O)[O-])cc2)[C@H]1c1ccc(CO)cc1` registered a composite z-score of -0.169.

In turn, `CN(C)C(=O)[C@@]1(Cc2ccccc2)N=C(c2ccc(OCCCO)cc2)O[C@H]1c1ccccc1` had a composite z-score of -0.205.

Molecule `Cc1ccc(S[C@]2(C(=O)NC(C)C)CC(=O)N(Cc3cc(C(F)(F)F)cc(C(F)(F)F)c3)[C@@H]2c2ccc(CO)cc2)cc1` came in with a composite z-score of -0.0125.

`COCC(=C=CC[C@H](O)c1ccc(CO)o1)CCO` registered a composite z-score of 0.536.

`CCCCCN1CC=CC23O[C@@H]4/C=C\CCCOC(=O)C4[C@H]2C(=O)N(C(C)CO)[C@@H]3C1=O` (stereo partly specified) had a composite z-score of -0.162.

The molecule `COc1ccc([Si](C)(C)[C@@H]2[C@@H](CCO)O[C@]3(C(=O)N(Cc4cccc(NC(=O)[C@H](C)O)c4)c4ccccc43)[C@H]2C)cc1` yielded a composite z-score of 0.0479.

In the case of `Cc1ccc(S[C@]2(C(=O)NCc3ccccc3)CC(=O)N(C3CCCCC3)[C@@H]2c2ccc(CO)cc2I)cc1`, the composite z-score is -0.0095.

In the case of `CC(C)c1ccc(NN2C(C(O)c3ccc(F)cc3)C=CC3C(=O)N(c4ccccc4)C(=O)C32)cc1` (stereo unspecified), the composite z-score is -0.226.

On to `COC(=O)[C@@]1(Cc2ccccc2)[C@H]2c3cc(C(=O)N4CCCC4)n(CCc4ccccn4)c3C[C@H]2CN1C(=O)c1ccccc1`, for which the composite z-score was 0.293.

`CCCN1C(=O)[C@]2(Cc3ccccc31)N=C(c1ccc(OCCCO)cc1)O[C@@H]2c1ccccc1` came in with a composite z-score of 0.0605.

Regarding `O=C1[C@H]2C=C(I)[C@H](C[C@@H]2OCCOCCO)[C@@]12CO2`, the composite z-score is -0.304.

`CCCCCCc1nc(Cc2cc(OC)c(OC)c(OC)c2)cc2c1[Si](C(C)C)(C(C)C)OC2` displayed a composite z-score of 0.0009.

`COC(=O)C(CC#Cc1ccc2c(c1)[C@]1(C(=O)N2)[C@H](c2ccc(O)cc2)N2[C@H](c3ccccc3)[C@H](c3ccccc3)OC(=O)[C@H]2[C@@H]1C(=O)NC[C@H](O)c1ccccc1)C(=O)OC` yielded a composite z-score of -0.0013.

`COCCOC(=O)N1C(=O)[C@@]2(c3cc(C#CC4=CCCCC4)ccc31)[C@H](c1ccccc1OCCO)N1[C@H](c3ccccc3)[C@H](c3ccccc3)OC(=O)[C@H]1[C@@H]2C(=O)N1CCN(c2ncccn2)CC1`: the composite z-score was -0.124.

The molecule `O[C@@H](Cc1ccccc1)[C@@H](/C=C/C1CC1)N(CC#Cc1ccccc1)Cc1ccccc1Br` gave a composite z-score of 0.339.

As to `COc1cc2c(cc1O)C=[N+](Cc1sc3ccccc3c1Cl)CC2`, the composite z-score amounted to 0.158.

For the molecule `COc1ccc(C#Cc2ccc3c(c2)[C@]2(C(=O)N3)[C@H](C(=O)O)[C@H]3C(=O)O[C@H](c4ccccc4)[C@H](c4ccccc4)N3[C@@H]2c2ccc(O)cc2)cc1`, the composite z-score was -0.209.

On to `Cn1cccc1C(O)C1C=CC2C(=O)N(c3ccccc3)C(=O)C2N1Nc1ccccc1` (stereo unspecified), for which the composite z-score is -0.0773.

Turning to `Cc1ccc(F)cc1S(=O)(=O)N[C@@H]1CCN(Cc2ccc(Br)cc2)C1`, the composite z-score is -0.17.

For `CC1CC/C=C\[C@H]2OC34C=CCN(Cc5ccccc5)C(=O)[C@H]3N(C(CO)C(C)C)C(=O)[C@@H]4C2C(=O)O1` (stereo partly specified), the composite z-score is -0.211.

In turn, `CCOC(=O)C1=C[C@@H](C(C)C)N(S(=O)(=O)c2ccc(C)cc2)[C@H]1c1ccc(C(F)(F)F)cc1` had a composite z-score of 0.109.

`COCCCNC(=O)[C@@]1(Sc2ccc(C)cc2)CC(=O)N(C2Cc3ccccc3C2)[C@@H]1c1ccc(CO)cc1` displayed a composite z-score of -0.0367.

As for `C[N+](C)(C)CCCC[C@@H]1NC(=O)[C@@H]2C[C@H](C(=O)NCCCCCCN)[C@H](c3cccc(OCCO)c3)N2C1=O`, the composite z-score came to 0.215.

`C=CCC(OC(C)=O)[C@@H]1[C@@H](N(Cc2ccc(-c3ccccc3)cc2)C(=O)c2ccc(-c3ccccc3)cc2)c2cc(OCCCO)ccc2N1C(=O)c1ccc2ccccc2c1` (stereo partly specified) showed a composite z-score of 0.0423.

Regarding `CC1CC/C=C\[C@H]2OC34C=CCN(C(C)C)C(=O)[C@H]3N(CCO)C(=O)[C@@H]4C2C(=O)O1` (stereo partly specified), the composite z-score was 0.0484.

With `CCCNC(=O)[C@@H]1c2ccccc2C(=O)N(Cc2ccc(OC(F)(F)F)cc2)[C@H]1c1ccc(CO)cc1`, the composite z-score amounted to 0.155.

With `CC(C)NC(=O)[C@@]1(C)c2ccccc2C(=O)N(Cc2ccc(OC(F)(F)F)cc2)[C@H]1c1ccc(CO)cc1`, the composite z-score was -0.217.

Molecule `COc1ccc(CCNC(=O)[C@@]2(Cc3ccccc3I)c3ccccc3C(=O)N(C3CCCCC3)[C@H]2c2ccc(CO)cc2)cc1` had a composite z-score of 0.144.
